In the library only some 2.8% were active in any assay of this set; here they are far more common.
IP6K1 inhibitor: blocks human inositol hexakisphosphate kinase 1; Q92551; AID 1645851; IP6K1 kinase, ADP-Glo luminescence, 2 h; stronger effect = lower value; activity change, % (series mostly up to about 58 µM); 140,000 compounds, 0.81% hits; in the data active = activity change below about -25%
Target sequence (Q92551 whole entry, looked up): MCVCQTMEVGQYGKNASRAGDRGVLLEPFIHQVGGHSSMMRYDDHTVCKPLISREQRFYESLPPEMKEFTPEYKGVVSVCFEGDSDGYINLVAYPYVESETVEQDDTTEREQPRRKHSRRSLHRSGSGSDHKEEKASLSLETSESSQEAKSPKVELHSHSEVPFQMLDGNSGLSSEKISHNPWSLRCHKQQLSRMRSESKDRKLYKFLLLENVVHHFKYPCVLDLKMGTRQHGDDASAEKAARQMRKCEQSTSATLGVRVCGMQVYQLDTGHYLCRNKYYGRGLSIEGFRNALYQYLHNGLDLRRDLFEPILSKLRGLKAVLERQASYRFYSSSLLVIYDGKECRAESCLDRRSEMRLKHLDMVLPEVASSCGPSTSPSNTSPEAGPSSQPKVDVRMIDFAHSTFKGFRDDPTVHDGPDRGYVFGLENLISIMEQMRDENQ
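ADP-Glo luminescence measures ADP made by human IP6K1 during a 2 h RT reaction with ATP/IP6 (mix at 1.3 mM/130 uM); top library doses 57.5 and 19.1 uM final.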
KDM5B inhibitor: KDM5B demethylase inhibition; Q9UGL1; KDM5B demethylase, FDH-coupled NADH fluorescence (FDH is formaldehyde dehydrogenase); Potency, µM (titrated, usually from 57.7 µM), hits mostly inhibitors; 220,000 compounds, 2.6% hits; AID 1347165; active = well fitted inhibition curve with a large enough effect; inconclusive = small, poorly fitted or top-dose-only effect; inactive = no such curve, though single readings can be large or run the other way; note: nearly all actives have a fitted effect of over 70% in size
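Measured: NADH fluorescence change, 30 min, RT. System: KDM5BΔAP 200 nM final, H3K4me3 peptide, α-KG, Fe(II), ascorbate, NAD⁺ plus FDH, pH 7.5 HEPES. Compounds: titrated, 10 min pre-incubation with enzyme.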
Large screens that a line does not name were inactive.

COc1ccc(-c2nc(C)nc3c2CCN(CC2CC2)CC3)cc1	KDM5B inhibitor 40µM
COc1ccc(Cl)cc1C(=O)N[C@@H]1CN(c2ncccn2)C[C@H]1CN(C)C	KDM5B inhibitor inconclusive
O=C(N[C@@H]1CCOC[C@H]1OCCO)C1CCN(Cc2ccco2)CC1	none
COCCN1C[C@H]2COc3ccccc3[C@H]2N(C(=O)CC(C)(C)C)CCC1=O	none (no result: KDM5B inhibitor)
COc1ccc(-c2cc3nc4c(c(=O)n3[nH]2)CN(C(=O)c2ccc(Cc3c(C)noc3C)o2)CC4)cc1	KDM5B inhibitor 28.2µM
COc1ccccc1-c1nc(C(=O)NCc2cccnc2)n2ccncc12	KDM5B inhibitor 79µM
Cc1ccc2nc(CO[C@H]3CN(c4ccc(C#N)cn4)C[C@H]3F)[nH]c2c1	KDM5B inhibitor 18µM
COc1cccc(CN2CCNc3cnc(Nc4ccccc4)cc3C2)c1	KDM5B inhibitor 35.5µM
COc1ccc(-c2nc(C(=O)NC3CC3)n3ccccc23)cc1	KDM5B inhibitor 31.6µM
COc1ccc(OCC(O)CN2CCC(=O)N(CC3CC3)Cc3ccccc32)cc1 (configuration not stated)	none (no result: KDM5B inhibitor)
O=Cc1ccc(-c2cccc(Cl)c2)cc1	KDM5B inhibitor 31.6µM
COc1ccc(Nc2cc(-c3ccccc3OC)nc3c(C)noc23)cc1OC	KDM5B inhibitor inconclusive
COc1cc(-c2onc(C)c2C(=O)NCCC(c2ccccc2)c2ccccc2)cc(OC)c1OC	KDM5B inhibitor 28.2µM
O=C(NCc1ccccc1Cl)c1ccc2nnc(CC3CC3)n2c1	none (no result: KDM5B inhibitor)
Cc1ccc(NC(=O)Cn2ccn3nc(-c4ccccc4)c(CO)c3c2=O)c(C)c1	KDM5B inhibitor 32µM
Cc1c(-c2ccc(F)cc2)[nH]c2ccc(CNC(=O)CN3CCOC3=O)cc12	KDM5B inhibitor 28µM
CS(=O)(=O)CCNCc1ccc(-c2ccc3ncnc(Nc4ccc(OCc5cccc(F)c5)c(Cl)c4)c3c2)o1	none (no result: KDM5B inhibitor)
O=C(NCc1ccc(F)cc1)c1nc(-c2ccsc2)c2ccccn12	KDM5B inhibitor 25µM
CCN(CC)c1ccc(C(=O)NCc2nnc3cc(-c4nc(C(C)C)no4)ccn23)cc1	KDM5B inhibitor inconclusive
COc1ccc(Nc2ccnc(N3CCCC(C(=O)NC4CCCC4)C3)n2)cc1 (configuration not stated)	none (no result: KDM5B inhibitor)
CSc1ccc(-c2ccc3c(c2)C(=O)N2CC[C@H](NC(=O)C4CCCC4)[C@H]2C(=O)N3)cc1	KDM5B inhibitor 25.1µM
CN(C)C(=O)C1CCCCN1Cc1ccc(-c2cccs2)cc1 (configuration not stated)	none (no result: KDM5B inhibitor)
Cc1noc(C)c1-c1cc(-c2ccccc2F)cn2cncc12	KDM5B inhibitor 35.5µM
CC1CCN(c2oc(-c3cccs3)nc2S(=O)(=O)c2ccccc2)CC1	KDM5B inhibitor inconclusive
COc1ccc(C(=O)COC(=O)c2ccc(F)cc2F)c(OC)c1	none (no result: IP6K1 inhibitor)
Cc1noc(C)c1-c1cc(-c2ccc(CO)cc2)cn2cncc12	KDM5B inhibitor 35µM
O=C(NCCc1ccccc1)c1nc2sccn2c1-c1ccc(C(F)(F)F)cc1	none (no result: KDM5B inhibitor)
O=C(NCc1cccnc1)c1nc(-c2ccc(F)cc2)c2ccccn12	KDM5B inhibitor 28.2µM
CC(=O)Nc1cccc(-c2nc(-c3ccccc3)no2)c1	none
CCN=C1S/C(=C/c2ccc(-c3ccc(Cl)cc3C(=O)O)o2)C(=O)N1CC	none (no result: IP6K1 inhibitor)
O=C(Cn1cnc2sc3c(c2c1=O)CCCC3)NCCC(=O)N1CCC(Cc2ccccc2)CC1	none (no result: IP6K1 inhibitor)
Cc1nn(-c2ccccc2)c2c1C(C)N(C1CCN(C(=O)c3ccc(F)cc3)CC1)C2=O (configuration not stated)	none (no result: KDM5B inhibitor)
Fc1ccc(CN2CCC3(CC(c4cccc(C(F)(F)F)c4)=NO3)C2)cc1 (configuration not stated)	KDM5B inhibitor inconclusive
O=C(Cc1cccc(F)c1)NCc1nnc2c(-c3nc(C4CC4)no3)cccn12	KDM5B inhibitor 32µM
COc1ccccc1CNC(=O)CCc1c(C)c2cc3c(C)c(C)oc3cc2oc1=O	none
O=C(NCc1cccc(C(F)(F)F)c1)c1n[nH]c2c1CCCC2	none (no result: IP6K1 inhibitor)
COCCCn1c(=O)c(C(=O)NCCc2ccc(Cl)cc2)nc2cccnc21	none (no result: KDM5B inhibitor)
CC(NC(=O)C1CCOCC1)C(=O)O (configuration not stated)	none (no result: IP6K1 inhibitor)
Cc1noc(-c2ccc3c(c2)OCO3)c1C(=O)NCCCOC(C)C	KDM5B inhibitor inconclusive
c1ccc(-c2noc(-c3ccn4c(CN5CCSCC5)nnc4c3)n2)cc1	KDM5B inhibitor inconclusive
O=C(NCc1nnc2ccc(-c3ccc(F)cc3)nn12)c1cc(Cl)ccc1F	KDM5B inhibitor 25.1µM
CCCOCCNC(=O)c1c(C)noc1-c1cc(OC)cc(OC)c1	none
COc1ccc([C@@H](NC(=O)c2cc3ncccn3n2)C2CC(O)C2)cn1 (some centres not stated)	none
Cn1ccc2c(-c3cc(NCCO)nc(N)n3)ccnc21	KDM5B inhibitor 28µM
NC(=O)[C@@H]1CN(C(=O)OCc2ccccc2)[C@H]2c3ccccc3O[C@@H]12	none (no result: KDM5B inhibitor)
O=C(NCc1ccccc1F)c1ccc2c(c1)CN(Cc1cccnc1)CCO2	none
O=C(N[C@@H]1CCOC[C@H]1OCCO)c1cc(C2CC2)nc2ccccc12	KDM5B inhibitor 28.2µM
Cc1cc(C)n2ncc(C(=O)NCc3cc4n(n3)CCN(C(=O)N(C)C)C4)c2n1	KDM5B inhibitor 31.6µM
Cc1noc(C)c1S(=O)(=O)N1CCC(Oc2ccc(-c3noc(C(C)C)n3)cc2)C1 (configuration not stated)	none (no result: KDM5B inhibitor)
CC1(C)NC(=O)N(CCC(=O)N2CCc3c(nc4cc(-c5ccccc5)[nH]n4c3=O)C2)C1=O	KDM5B inhibitor 28.2µM
COc1ccc(-c2nc(C)nc3c2CCN(Cc2ccc(F)cc2)CC3)cc1	none
CC(C)C[C@@H]1N[C@H](C(=O)NC2CCCC2)Cc2cn(CC3CC3)c3cccc1c23	KDM5B inhibitor inconclusive
Cc1cc(F)ccc1NS(=O)(=O)c1ccc(-c2cnc(C3CC3)o2)cc1	none (no result: IP6K1 inhibitor)
CN(CC(=O)N(C)c1c(N)n(Cc2ccccc2)c(=O)[nH]c1=O)Cc1ccc(-c2ccccc2)cc1	none (no result: IP6K1 inhibitor)
CSc1ccc(-c2nc3ncccn3c2Nc2ccccc2)cc1	none (no result: IP6K1 inhibitor)
Cc1nn(-c2ccccc2)c2c1C(C)N(C1CCCN(C(=O)c3ccccc3Cl)C1)C2=O (configuration not stated)	none (no result: KDM5B inhibitor)
C[S+](=O)([O-])c1ccc(-c2nnc3ccc(C(=O)NCc4ccccn4)cn23)cc1	none (no result: KDM5B inhibitor)
COc1ccc(Nc2ccnc(N3CCC(C(=O)NCc4ccccc4OC)CC3)n2)cc1	none (no result: KDM5B inhibitor)
O=C(Cn1ccn2nc(-c3ccc(F)cc3)c(CO)c2c1=O)NCc1ccccc1	KDM5B inhibitor inconclusive
Cn1c(CNC(=O)C2(Cc3ccccc3)CCCCC(=O)N2)nc2ccccc21 (configuration not stated)	KDM5B inhibitor 17.8µM
Cn1cc(Cl)cc1C(=O)N[C@H](C1CCNCC1)C1CC(O)C1 (some centres not stated)	none
O=C(Nc1ccc(Cl)nc1)c1cccn2nccc12	KDM5B inhibitor 35.5µM
CC(C)(C)c1ccc(C(=O)Nc2nc3c(s2)C[C@@H]2[C@](C)(CO)[C@H](O)CC[C@@]2(C)[C@@H]3CC(=O)NCc2ccco2)cc1	KDM5B inhibitor 18µM
Cc1cc(C)c(CNC(=O)c2cc(-c3ccc(CN(C)C)cc3)cc3ncn(C)c23)c(=O)[nH]1	none
O=C(c1ccc2c(c1)C1(CCN(CC3CC3)C1)CN2Cc1ccccc1)N1CCOCC1 (configuration not stated)	KDM5B inhibitor inconclusive
COc1ccccc1-c1nc(C(=O)NCc2cccnc2)n2ccccc12	KDM5B inhibitor 89µM
Cc1nc2cnccn2c1C(=O)NCCc1cccc(F)c1	none (no result: KDM5B inhibitor)
Cc1c(C)n(C)c2ccc(C(=O)N3CCN(c4ccccn4)CC3)cc12	none (no result: IP6K1 inhibitor)
Cc1cc(C)cc(-c2ccc(CN3CCCC(NC(=O)c4cccnc4)C3)cc2)c1 (configuration not stated)	none (no result: KDM5B inhibitor)
COc1ccc(C(C)NC(=O)c2noc(-c3ccc[nH]c3=O)n2)cc1OC (configuration not stated)	KDM5B inhibitor 32µM
CN(C)CC(=O)N1CCN(C(=O)C=C(C2CC2)C2CC2)CC1	none (no result: IP6K1 inhibitor)
CCC(C(=O)N1CCN(Cc2ccc(C)c(C)c2)C(=O)C1)n1cccn1 (configuration not stated)	none
COc1ccc(-c2ncc3c(n2)OCCN(Cc2ccccc2)C3=O)cc1	none
